# Assays:
# Test in all cases: DAPPL (digital affinity profiling via proximity ligation, sequencing); 10 mM Tris-HCl pH 7.5, 50 mM NaCl, 1 mM DTT, 4% glycerol, room temperature, 30 min; GST-TFs on glutathione beads, 16-mer random dsDNA library, 0.1% formaldehyde crosslink after washing; high values mean tight binding
# [1] = biological target: T1, FEV (Homo sapiens, UniProt Q99581 1-238); details: protein: recombinant; tags: N-terminal GST; dsDNA, one strand shown
# T1 sequence: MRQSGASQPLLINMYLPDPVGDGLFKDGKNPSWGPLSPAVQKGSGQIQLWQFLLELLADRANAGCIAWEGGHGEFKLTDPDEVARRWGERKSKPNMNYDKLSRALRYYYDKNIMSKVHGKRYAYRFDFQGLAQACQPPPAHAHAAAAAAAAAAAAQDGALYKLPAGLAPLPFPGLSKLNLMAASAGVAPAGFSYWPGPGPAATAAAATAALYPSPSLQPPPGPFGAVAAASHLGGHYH
# Summary of the method: (§1)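 Beads coated with glutathione captured GST-fused human transcription factors that had been expressed in yeast, and the factors were then given DNA barcodes and pooled with a tag-only sample. The pools were incubated with 200 nmole of a random double-stranded 16-mer DNA library in Tris/NaCl/DTT/glycerol buffer for 30 min at room temperature, washed, crosslinked with 0.1% formaldehyde and proximity-ligated with BsaI/T4 ligase at 37 °C for 1 h. PCR amplification and Illumina NextSeq500 sequencing came last. Binding signal is each hexamer's read frequency for a factor divided by its frequency for the tag-only sample.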
# [2] = biological target: ETV5 (Homo sapiens, UniProt P41161 1-510); details: protein: recombinant; tags: N-terminal GST; dsDNA, one strand shown
# Summary of the method: as §1
# [3] = biological target: HSF1 (Homo sapiens, UniProt Q00613 1-529); details: protein: recombinant; tags: N-terminal GST; chain copies: 3; dsDNA, one strand shown
# Summary of the method: as §1
# [4] = biological target: T2, SPIC (Homo sapiens, UniProt Q8N5J4 1-248); details: protein: recombinant; tags: N-terminal GST; dsDNA, one strand shown
# T2 sequence: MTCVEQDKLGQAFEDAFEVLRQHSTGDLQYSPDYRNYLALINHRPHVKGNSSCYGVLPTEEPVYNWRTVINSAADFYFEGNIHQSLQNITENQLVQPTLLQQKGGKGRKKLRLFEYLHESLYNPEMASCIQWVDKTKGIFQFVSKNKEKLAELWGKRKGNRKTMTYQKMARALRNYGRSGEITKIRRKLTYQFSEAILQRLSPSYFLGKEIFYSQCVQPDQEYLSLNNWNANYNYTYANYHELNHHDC
# Summary of the method: as §1
# [5] = biological target: ELF4 (Homo sapiens, UniProt Q99607 1-663); details: protein: recombinant; tags: N-terminal GST; dsDNA, one strand shown
# Summary of the method: as §1
# [6] = biological target: T3, ELK4 (Homo sapiens, UniProt P28324-2 1-405); details: protein: recombinant; tags: N-terminal GST; dsDNA, one strand shown
# T3 sequence: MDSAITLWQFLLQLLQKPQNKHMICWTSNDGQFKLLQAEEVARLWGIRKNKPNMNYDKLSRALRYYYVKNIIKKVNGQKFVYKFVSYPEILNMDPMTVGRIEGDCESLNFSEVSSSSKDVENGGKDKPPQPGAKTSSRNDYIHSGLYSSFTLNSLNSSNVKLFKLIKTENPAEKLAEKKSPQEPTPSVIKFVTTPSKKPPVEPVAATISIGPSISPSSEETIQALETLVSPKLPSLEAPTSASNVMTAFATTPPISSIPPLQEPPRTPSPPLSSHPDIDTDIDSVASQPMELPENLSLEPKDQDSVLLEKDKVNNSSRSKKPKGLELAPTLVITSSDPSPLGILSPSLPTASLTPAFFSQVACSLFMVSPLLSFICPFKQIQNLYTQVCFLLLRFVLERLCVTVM
# Summary of the method: as §1
# [7] = biological target: T4, ETV2 (Homo sapiens, UniProt O00321 1-342); details: protein: recombinant; tags: N-terminal GST; dsDNA, one strand shown
# T4 sequence: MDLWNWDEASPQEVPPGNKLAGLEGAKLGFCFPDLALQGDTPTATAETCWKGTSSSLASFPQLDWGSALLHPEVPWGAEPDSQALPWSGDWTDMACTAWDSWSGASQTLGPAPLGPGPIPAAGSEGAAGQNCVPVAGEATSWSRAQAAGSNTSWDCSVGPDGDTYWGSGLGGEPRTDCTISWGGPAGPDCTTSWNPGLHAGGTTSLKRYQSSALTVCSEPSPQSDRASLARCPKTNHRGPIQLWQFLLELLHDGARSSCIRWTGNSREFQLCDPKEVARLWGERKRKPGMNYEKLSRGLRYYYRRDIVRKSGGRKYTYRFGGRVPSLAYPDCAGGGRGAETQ
# Summary of the method: as §1
# [8] = biological target: T5, ELF3 (Homo sapiens, UniProt P78545 1-371); details: protein: recombinant; tags: N-terminal GST; dsDNA, one strand shown
# T5 sequence: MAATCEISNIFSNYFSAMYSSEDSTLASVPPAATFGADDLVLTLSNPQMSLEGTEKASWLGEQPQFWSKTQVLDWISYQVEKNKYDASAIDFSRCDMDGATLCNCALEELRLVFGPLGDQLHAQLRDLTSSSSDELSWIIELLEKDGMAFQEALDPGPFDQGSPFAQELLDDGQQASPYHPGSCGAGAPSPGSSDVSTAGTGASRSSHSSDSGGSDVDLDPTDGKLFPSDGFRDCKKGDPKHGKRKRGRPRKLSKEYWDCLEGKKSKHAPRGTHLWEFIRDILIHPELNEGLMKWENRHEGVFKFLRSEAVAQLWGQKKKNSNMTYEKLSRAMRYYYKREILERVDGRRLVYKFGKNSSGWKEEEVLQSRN
# Summary of the method: as §1
# [9] = biological target: CRX (Homo sapiens, UniProt O43186 1-299); details: protein: recombinant; tags: N-terminal GST; dsDNA, one strand shown
# Summary of the method: as §1
# [10] = biological target: ETV1 (Homo sapiens, UniProt P50549 1-477); details: protein: recombinant; tags: N-terminal GST; dsDNA, one strand shown
# Summary of the method: as §1
# [11] = biological target: T6, ERF (Homo sapiens, UniProt P50548 1-548); details: protein: recombinant; tags: N-terminal GST; dsDNA, one strand shown
# T6 sequence: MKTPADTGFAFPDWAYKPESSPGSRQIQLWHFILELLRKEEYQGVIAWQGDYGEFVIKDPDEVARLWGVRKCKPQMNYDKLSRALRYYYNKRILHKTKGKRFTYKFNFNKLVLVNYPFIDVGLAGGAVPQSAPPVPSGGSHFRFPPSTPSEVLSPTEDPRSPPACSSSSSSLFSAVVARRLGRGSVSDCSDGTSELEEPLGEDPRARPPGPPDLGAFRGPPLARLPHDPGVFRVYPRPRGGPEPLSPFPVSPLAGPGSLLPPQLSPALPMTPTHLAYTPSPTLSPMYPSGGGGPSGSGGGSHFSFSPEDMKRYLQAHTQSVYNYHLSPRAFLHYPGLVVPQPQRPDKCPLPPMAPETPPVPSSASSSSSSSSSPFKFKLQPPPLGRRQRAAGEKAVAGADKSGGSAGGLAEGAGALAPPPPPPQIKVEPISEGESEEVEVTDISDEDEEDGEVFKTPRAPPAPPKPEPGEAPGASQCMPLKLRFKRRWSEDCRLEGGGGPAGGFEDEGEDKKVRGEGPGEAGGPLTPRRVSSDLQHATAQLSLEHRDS
# Summary of the method: as §1
# [12] = biological target: T7, ETV3L (Homo sapiens, UniProt Q6ZN32 1-361); details: protein: recombinant; tags: N-terminal GST; dsDNA, one strand shown
# T7 sequence: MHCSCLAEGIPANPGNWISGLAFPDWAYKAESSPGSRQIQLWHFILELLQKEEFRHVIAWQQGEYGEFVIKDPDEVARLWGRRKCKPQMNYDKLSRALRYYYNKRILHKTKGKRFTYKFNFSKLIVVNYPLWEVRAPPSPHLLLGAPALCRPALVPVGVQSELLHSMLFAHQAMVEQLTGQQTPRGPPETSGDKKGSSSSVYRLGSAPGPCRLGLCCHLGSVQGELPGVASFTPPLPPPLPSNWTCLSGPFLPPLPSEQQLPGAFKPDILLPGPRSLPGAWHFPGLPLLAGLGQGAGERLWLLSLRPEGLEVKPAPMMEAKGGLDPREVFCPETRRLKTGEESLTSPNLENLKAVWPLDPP
# Summary of the method: as §1
# [13] = biological target: T8, ETS2 (Homo sapiens, UniProt P15036 1-469); details: protein: recombinant; tags: N-terminal GST; dsDNA, one strand shown
# T8 sequence: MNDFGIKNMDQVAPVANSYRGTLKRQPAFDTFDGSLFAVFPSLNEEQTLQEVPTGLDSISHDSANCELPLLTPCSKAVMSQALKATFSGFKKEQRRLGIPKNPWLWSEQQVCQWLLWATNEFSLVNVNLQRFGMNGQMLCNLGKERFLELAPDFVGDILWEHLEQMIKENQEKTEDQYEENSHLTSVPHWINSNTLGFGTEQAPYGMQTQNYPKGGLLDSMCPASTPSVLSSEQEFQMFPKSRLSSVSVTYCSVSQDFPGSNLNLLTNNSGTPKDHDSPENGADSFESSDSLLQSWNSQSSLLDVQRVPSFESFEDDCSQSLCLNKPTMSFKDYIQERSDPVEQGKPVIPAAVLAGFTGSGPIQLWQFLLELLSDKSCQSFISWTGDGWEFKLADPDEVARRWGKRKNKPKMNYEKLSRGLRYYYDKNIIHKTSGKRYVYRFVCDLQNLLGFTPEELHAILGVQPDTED
# Summary of the method: as §1
# [14] = biological target: T9, SPDEF (Homo sapiens, UniProt O95238 1-335); details: protein: recombinant; tags: N-terminal GST; dsDNA, one strand shown
# T9 sequence: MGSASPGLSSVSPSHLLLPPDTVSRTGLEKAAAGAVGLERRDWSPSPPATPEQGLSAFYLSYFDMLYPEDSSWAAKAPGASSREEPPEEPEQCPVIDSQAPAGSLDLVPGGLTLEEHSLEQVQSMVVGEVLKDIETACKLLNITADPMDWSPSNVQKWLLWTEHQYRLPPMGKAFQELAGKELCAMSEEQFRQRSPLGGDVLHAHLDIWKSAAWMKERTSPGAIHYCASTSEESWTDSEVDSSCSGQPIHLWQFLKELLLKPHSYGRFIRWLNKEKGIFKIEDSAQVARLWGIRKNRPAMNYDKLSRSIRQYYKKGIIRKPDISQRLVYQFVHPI
# Summary of the method: as §1
# [15] = biological target: T10, ETV7 (Homo sapiens, UniProt Q9Y603 1-341); details: protein: recombinant; tags: N-terminal GST; dsDNA, one strand shown
# T10 sequence: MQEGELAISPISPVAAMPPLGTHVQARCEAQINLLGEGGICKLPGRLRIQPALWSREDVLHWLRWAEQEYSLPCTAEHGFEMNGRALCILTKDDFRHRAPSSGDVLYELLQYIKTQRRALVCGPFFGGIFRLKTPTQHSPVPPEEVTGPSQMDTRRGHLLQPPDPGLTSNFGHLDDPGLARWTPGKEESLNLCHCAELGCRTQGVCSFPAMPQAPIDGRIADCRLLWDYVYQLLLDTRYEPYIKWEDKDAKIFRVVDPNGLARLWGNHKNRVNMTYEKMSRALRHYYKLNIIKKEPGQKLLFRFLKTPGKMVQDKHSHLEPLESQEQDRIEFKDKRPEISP
# Summary of the method: as §1
# [16] = biological target: T11, ELF5 (Homo sapiens, UniProt Q9UKW6-2 1-255); details: protein: recombinant; tags: N-terminal GST; dsDNA, one strand shown
# T11 sequence: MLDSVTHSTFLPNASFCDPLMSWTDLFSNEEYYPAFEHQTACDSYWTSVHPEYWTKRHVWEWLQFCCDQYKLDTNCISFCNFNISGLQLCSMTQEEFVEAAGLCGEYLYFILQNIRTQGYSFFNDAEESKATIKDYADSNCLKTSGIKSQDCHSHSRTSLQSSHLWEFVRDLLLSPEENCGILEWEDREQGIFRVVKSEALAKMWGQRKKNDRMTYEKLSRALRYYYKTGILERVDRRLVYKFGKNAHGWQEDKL
# Summary of the method: as §1
# [17] = biological target: T12, ETV3 (Homo sapiens, UniProt P41162-2 1-143); details: protein: recombinant; tags: N-terminal GST; dsDNA, one strand shown
# T12 sequence: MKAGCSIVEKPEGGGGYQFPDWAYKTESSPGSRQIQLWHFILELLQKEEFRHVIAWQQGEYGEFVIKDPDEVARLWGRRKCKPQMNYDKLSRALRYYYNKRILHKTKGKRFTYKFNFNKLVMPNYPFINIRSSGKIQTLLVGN
# Summary of the method: as §1
# [18] = biological target: ETV6 (Homo sapiens, UniProt P41212 1-452); details: protein: recombinant; tags: N-terminal GST; dsDNA, one strand shown
# Summary of the method: as §1
# Sequence of ELF4 (Q99607 whole entry): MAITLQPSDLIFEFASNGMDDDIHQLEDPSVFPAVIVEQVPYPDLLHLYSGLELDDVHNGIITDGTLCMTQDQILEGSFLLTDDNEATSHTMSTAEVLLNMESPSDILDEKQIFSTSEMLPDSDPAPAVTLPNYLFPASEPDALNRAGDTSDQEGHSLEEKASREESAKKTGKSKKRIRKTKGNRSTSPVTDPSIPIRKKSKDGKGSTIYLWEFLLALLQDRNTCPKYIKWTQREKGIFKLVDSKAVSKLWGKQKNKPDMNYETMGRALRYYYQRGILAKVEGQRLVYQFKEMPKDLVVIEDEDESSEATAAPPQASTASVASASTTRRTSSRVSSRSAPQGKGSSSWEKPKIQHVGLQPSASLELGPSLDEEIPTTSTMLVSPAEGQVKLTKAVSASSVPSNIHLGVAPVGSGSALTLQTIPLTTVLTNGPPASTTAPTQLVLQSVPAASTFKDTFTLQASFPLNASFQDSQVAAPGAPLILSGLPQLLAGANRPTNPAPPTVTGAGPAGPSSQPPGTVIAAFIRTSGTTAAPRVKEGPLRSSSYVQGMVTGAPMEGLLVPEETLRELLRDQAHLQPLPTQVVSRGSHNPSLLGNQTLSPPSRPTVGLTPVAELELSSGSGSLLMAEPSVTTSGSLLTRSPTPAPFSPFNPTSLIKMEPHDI
# Sequence of ETV1 (P50549 whole entry): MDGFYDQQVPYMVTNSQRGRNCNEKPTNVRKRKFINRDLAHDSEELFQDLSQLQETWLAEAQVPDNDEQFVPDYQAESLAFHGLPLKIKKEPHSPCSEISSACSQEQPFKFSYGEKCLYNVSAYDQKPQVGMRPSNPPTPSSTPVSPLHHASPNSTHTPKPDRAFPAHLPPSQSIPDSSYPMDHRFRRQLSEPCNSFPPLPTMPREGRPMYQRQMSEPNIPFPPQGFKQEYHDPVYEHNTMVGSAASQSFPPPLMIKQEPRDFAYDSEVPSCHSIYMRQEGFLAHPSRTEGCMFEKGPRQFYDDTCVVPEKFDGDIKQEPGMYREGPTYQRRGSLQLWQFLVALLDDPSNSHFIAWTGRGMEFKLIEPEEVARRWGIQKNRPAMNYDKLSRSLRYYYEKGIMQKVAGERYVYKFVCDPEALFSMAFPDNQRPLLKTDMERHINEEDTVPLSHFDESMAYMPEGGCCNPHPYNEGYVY
# Sequence of CRX (O43186 whole entry): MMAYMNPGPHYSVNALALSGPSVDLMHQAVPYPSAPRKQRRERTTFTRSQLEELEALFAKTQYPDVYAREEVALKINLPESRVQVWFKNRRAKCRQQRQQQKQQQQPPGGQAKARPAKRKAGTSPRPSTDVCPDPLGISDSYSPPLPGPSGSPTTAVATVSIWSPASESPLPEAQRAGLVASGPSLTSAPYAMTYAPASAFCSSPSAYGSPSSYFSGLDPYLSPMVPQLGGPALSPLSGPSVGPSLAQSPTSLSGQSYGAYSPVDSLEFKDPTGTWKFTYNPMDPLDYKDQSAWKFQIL
# Sequence of ETV5 (P41161 whole entry): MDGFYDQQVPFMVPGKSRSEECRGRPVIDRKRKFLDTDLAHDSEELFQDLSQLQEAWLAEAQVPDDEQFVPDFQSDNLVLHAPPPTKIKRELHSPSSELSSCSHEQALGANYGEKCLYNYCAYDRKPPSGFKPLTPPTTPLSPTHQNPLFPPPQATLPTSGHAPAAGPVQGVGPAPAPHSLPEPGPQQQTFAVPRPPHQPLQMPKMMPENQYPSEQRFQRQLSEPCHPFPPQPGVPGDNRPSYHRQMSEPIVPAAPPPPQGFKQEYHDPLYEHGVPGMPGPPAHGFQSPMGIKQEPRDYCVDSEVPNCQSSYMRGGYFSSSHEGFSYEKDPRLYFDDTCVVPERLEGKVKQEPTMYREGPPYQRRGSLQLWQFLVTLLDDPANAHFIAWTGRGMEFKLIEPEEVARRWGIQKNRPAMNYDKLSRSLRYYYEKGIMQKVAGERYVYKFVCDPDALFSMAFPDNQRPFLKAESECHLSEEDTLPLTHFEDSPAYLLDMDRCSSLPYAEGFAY
# Sequence of HSF1 (Q00613 whole entry): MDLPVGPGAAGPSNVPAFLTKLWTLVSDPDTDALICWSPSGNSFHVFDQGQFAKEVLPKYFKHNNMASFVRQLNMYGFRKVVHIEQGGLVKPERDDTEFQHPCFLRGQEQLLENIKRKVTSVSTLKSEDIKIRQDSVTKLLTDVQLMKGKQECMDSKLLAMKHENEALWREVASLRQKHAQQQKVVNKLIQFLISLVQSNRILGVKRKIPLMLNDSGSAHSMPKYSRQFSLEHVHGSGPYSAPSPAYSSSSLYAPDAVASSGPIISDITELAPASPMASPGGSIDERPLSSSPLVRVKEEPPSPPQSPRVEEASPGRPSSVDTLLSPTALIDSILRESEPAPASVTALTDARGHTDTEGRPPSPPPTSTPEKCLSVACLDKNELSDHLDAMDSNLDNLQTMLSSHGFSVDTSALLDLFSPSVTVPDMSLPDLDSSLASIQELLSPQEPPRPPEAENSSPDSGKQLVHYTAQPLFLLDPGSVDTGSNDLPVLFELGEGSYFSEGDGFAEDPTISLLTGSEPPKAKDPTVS
# Sequence of ETV6 (P41212 whole entry): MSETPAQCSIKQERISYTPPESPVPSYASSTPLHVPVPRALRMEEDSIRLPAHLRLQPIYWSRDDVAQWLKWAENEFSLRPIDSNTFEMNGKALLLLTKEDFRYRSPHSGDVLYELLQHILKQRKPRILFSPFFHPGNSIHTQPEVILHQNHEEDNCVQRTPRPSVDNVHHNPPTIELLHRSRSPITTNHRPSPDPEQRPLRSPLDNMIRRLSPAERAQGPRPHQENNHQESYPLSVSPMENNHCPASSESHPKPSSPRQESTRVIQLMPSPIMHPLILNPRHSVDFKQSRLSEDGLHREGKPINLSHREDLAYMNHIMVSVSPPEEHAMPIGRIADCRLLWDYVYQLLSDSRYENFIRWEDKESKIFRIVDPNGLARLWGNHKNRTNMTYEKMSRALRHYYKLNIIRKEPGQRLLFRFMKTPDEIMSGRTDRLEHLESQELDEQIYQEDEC
sequence,measurement,setting,value
CCGATA,binding signal,[1],"1.14 fold enrichment (6-mer frequency, TF over GST control)"
same,binding signal,[2],"1.15 fold enrichment (6-mer frequency, TF over GST control)"
same,binding signal,[3],"1.16 fold enrichment (6-mer frequency, TF over GST control)"
same,binding signal,[4],"1.2 fold enrichment (6-mer frequency, TF over GST control)"
same,binding signal,[5],"1.2 fold enrichment (6-mer frequency, TF over GST control)"
same,binding signal,[6],"1.08 fold enrichment (6-mer frequency, TF over GST control)"
same,binding signal,[7],"1.25 fold enrichment (6-mer frequency, TF over GST control)"
same,binding signal,[8],"1.05 fold enrichment (6-mer frequency, TF over GST control)"
same,binding signal,[9],"1.27 fold enrichment (6-mer frequency, TF over GST control)"
same,binding signal,[10],"1.16 fold enrichment (6-mer frequency, TF over GST control)"
same,binding signal,[11],"1.13 fold enrichment (6-mer frequency, TF over GST control)"
same,binding signal,[12],"1.05 fold enrichment (6-mer frequency, TF over GST control)"
same,binding signal,[13],"1.16 fold enrichment (6-mer frequency, TF over GST control)"
same,binding signal,[14],"1.05 fold enrichment (6-mer frequency, TF over GST control)"
same,binding signal,[15],"1.06 fold enrichment (6-mer frequency, TF over GST control)"
same,binding signal,[16],"1.1 fold enrichment (6-mer frequency, TF over GST control)"
same,binding signal,[17],"1.14 fold enrichment (6-mer frequency, TF over GST control)"
same,binding signal,[18],"1.12 fold enrichment (6-mer frequency, TF over GST control)"

# From PMC7862700, “An all-to-all approach to the identification of sequence-specific readers for epigenetic DNA modifications on cytosine”
